Hits are enriched below; roughly 5.4% of the tested compounds scored in any of these assays.
Beta apoptosis: beta cell apoptosis inhibition; INS-1E cytokine-induced death, ATP luminescence, 48 h; percent of positive-control rescue, neutral wells zero; protection from apoptosis, % (test concentration not listed); actives 0.8% (n = 300,000);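 active means Every replicate reaches about 75%, or at least half do and their mean reaches it too, limit read from the data; inconclusive means At least half of replicates reach the limit but their mean does not; inactive means Under half of replicates reach the limit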;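 further: 0% = cytokine-treated negative control wells and 100% = positive control rescue; higher means more ATP so stronger rescue from cytokine killing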
SKKanGAS inh: SKKanGAS growth inhibition. S. pyogenes SKKanGAS, kanamycin growth, BacTiter-Glo, 6 h. actives 1.3% (n = 300,000). inhibition, % at 7.5 µM;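 active means mean replicate score, as percent of positive control median, at least 50; inconclusive means mean below 50 but one replicate at or above 50; inactive means mean and every replicate below 50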;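 further: strain carries kanamycin resistance gene driven by streptokinase promoter and grows in 40 µg/ml kanamycin; loss of luminescence reflects streptokinase promoter inhibition or plain growth inhibition; 0% = median of DMSO wells and 100% = positive control at its reference dose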
Mdm2 MdmX PPI: disrupts the human Mdm2-MdmX interaction | O15151+Q00987 | SaOS-2 split-luciferase Mdm2/MdmX complementation, luminescence | inhibition, % at 8 µM | actives 3% (n = 330,000) | AID 485346;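 active means inhibition of at least 50% at 8 µM in the primary screen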
Target sequence (O15151 whole entry, looked up): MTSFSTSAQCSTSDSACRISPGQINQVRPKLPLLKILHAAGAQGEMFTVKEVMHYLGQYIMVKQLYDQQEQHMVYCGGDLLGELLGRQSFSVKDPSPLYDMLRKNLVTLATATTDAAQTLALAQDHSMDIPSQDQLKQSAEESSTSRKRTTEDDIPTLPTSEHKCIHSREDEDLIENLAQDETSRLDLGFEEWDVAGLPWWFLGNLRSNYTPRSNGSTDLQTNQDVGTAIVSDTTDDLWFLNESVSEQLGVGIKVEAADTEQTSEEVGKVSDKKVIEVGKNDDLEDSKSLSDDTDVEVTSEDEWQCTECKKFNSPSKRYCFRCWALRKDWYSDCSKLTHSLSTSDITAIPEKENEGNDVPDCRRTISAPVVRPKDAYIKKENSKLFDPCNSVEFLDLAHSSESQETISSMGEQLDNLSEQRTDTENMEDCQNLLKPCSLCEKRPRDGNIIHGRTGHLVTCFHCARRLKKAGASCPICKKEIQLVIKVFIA
Target sequence (Q00987 whole entry, looked up): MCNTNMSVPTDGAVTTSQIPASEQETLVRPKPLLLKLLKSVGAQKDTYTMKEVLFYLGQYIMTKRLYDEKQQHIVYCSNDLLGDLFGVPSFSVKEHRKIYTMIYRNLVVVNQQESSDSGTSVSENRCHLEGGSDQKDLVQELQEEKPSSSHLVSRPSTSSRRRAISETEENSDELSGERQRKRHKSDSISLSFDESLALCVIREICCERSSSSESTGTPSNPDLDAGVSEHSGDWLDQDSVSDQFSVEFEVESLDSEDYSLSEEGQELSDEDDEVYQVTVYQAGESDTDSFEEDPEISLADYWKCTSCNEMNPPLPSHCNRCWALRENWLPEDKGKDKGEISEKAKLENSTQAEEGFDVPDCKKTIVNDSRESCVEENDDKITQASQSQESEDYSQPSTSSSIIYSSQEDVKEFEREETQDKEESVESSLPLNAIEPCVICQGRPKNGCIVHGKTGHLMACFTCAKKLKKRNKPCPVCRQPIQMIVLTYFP
Calb FLC: affects C. albicans growth with fluconazole; growth inhibition, % (concentration not given with the values); C. albicans CaCi-2 (fluconazole-resistant clinical isolate) + fluconazole, Alamar Blue growth, 48 h; AID 1979; actives 0.57% (n = 300,000);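 active means growth inhibition above about 58% in most replicates, limit read from the data, passing the limit was not always enough; inconclusive means exactly half the replicates above a set limit; inactive means most replicates below a set limit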;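 further: all wells also contain fluconazole at 8 µg/ml as a sub-toxic cotreatment; 0% = median of DMSO wells and 100% = median of geldanamycin control wells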
CSC inhib: blocks cancer stem cells | cancer stem cell-like cells viability, luminescence | inhibition, % at 7.5 µM | actives 1.1% (n = 300,000); in the data active means inhibition above about 75%; inconclusive means no clear call, values can overlap the other calls; tested in HMLE shEcad cells
MPTP inh: blocks calcium-induced mitochondrial swelling. isolated mouse mitochondria, Ca2+ swelling absorbance, 30 min. inhibition, % at 10 µM. actives 1.4% (n = 360,000). AID 602449;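 active means inhibition of 50% or more, scaled per plate between neutral and stimulator controls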;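 further: 0% = DMSO wells given calcium and 100% = 1 mM EGTA wells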
Mdm2 MdmX conf: human Mdm2/MdmX binding inhibition, confirmed; actives 55% (n = 10,000); luminescent assay; inhibition, % at 8 µM; AID 489028; shares compounds with Mdm2 MdmX PPI; in the data active means inhibition above about 40%
Full FLuc ctr: full-length luciferase inhibition in Mdm2/MdmX counter-screen; shares compounds with Mdm2 MdmX PPI; SaOS-2 full-length luciferase counterscreen, luminescence; inhibition, % at 8 µM; actives 77% (n = 6,200);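 active means mean inhibition at 8 µM reaching about 37%, which flags the compound as non-specific, limit read from the data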;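 further: p53-null SaOS-2 cells with luciferase driven by a doxycycline-inducible promoter; compound on cells about two nights before reading with doxycycline added after day one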
Numbers without * were called inactive; ? = inconclusive; . = no result shown.

SMILES	Beta apoptosis	SKKanGAS inh	Mdm2 MdmX PPI	Calb FLC	CSC inhib	MPTP inh	Mdm2 MdmX conf	Full FLuc ctr
CCOC(=O)c1c2c(n(C)c1COC)C(=O)C(=O)c1ccc(Br)cc1-2	105*	88*	99*	-36	121*	.	98*	4
CC(=NNC(=O)c1ccncc1)c1ccccc1Cl	.	.	.	.	.	0	.	.
c1ccc(/N=C2\N=C(Nc3ccccn3)c3ccccc32)nc1	103*	60*	72*	1	52	1	5	.
CCc1ccc(C=C2SC(=S)N(CCCC(=O)Nc3ccc(C(=O)O)cc3)C2=O)cc1	.	.	.	.	.	1	.	.
Cc1ccc(Nc2nc(-c3cccnc3)nc3ccccc23)cc1	.	0	63*	2	65	16	57*	57*
Cc1ccc(N2C(=O)c3cccc4c(N)ccc(c34)C2=O)c2cccnc12	23	-2	62*	1	51	3	61*	80*
O=C(Nc1ccccc1C(=O)NC(Cc1ccccc1)C(=O)NC1CCCCCC1)c1ccccc1 (stereo unspecified)	16	13	62*	-1	-5	1	-1	.
CC(C)c1cccc(C(C)C)c1NC(=O)c1ccc(OCC(=O)NCc2ccccc2)cc1	-4	4	75*	-3	-7	.	60*	56*
O=C(c1ccccc1F)N1CCC2CC1c1cc(-c3ccc4c(c3)OCO4)ccc12 (stereo unspecified)	.	.	.	.	.	-2	.	.
COc1cc(C(=O)Nc2ccccn2)cc(OC)c1OC	0	-2	14	1	-4	-2	.	.
NCCCn1c(C(=O)c2cc(Cl)c(N)c(Cl)c2)c2ccc(C(F)(F)F)cc2[n+]1[O-]	2	-2	40	0	-10	1	.	.
COc1ccc(CN(C(=O)c2ccco2)c2ccc(C)c(C)c2)cc1	-4	6	58*	1	9	-3	57*	60*
O=S(=O)(c1ccc(F)cc1)c1snnc1-c1ccccc1	-9	6	.	-46	67	0	.	.
Clc1cccc(Cl)c1CSc1nnc(-c2ccncc2)s1	-3	-8	78*	-4	9	2	33	.
Cc1nnc(SCC(=O)N2CCC(c3noc4ccc(F)cc34)CC2)s1	-19	0	78*	-1	-1	-2	69*	20
COc1ccc(/C=C(/C#N)C(=O)Nc2ccc(C)cc2C)cc1C(=O)O	3	-4	-1	-3	-7	0	.	.
COc1ccc(CCC(=O)NCCOc2ccc(Cl)cc2)cc1	-3	-15	16	9	-6	0	.	.
CCCOc1ccc(/C=N/Nc2cc(N3CCOCC3)ncn2)c(O)c1	91*	-10	73*	14	98*	1	81*	24
CC(=O)CS(=O)(=O)c1ccc(Oc2ccc(S(=O)(=O)CC(C)=O)cc2)cc1	5	6	-4	-4	-18	0	.	.
CCOC(=O)c1cc(-c2ccccc2)sc1NC(=O)COC(=O)c1cccc(S(N)(=O)=O)c1	35	6	74*	-2	15	3	26	.
COc1ccc(-c2cc(-c3cccs3)c(C#N)c(SCC(=O)NCc3ccccc3OC)n2)cc1	29	6	84*	-5	14	-3	30	.
COc1ccc(OC)c(NC(=O)C2CCC(CNc3c(N4CCC(C)CC4)c(=O)c3=O)CC2)c1 (stereo unspecified)	.	8	52*	0	-14	0	29	.
COc1ccc(C(C[N+](=O)[O-])c2c(-c3ccccc3)cc3ccccn23)c(OC)c1 (stereo unspecified)	7	1	53*	1	-8	-1	38	71*
Cc1nn(Cc2c(Cl)cccc2Cl)c(C)c1NC(=O)c1cc(C(C)C)on1	8	-4	79*	-3	31	-1	62*	54*
Nc1nc(Cl)nc2c1ncn2C1CC(O)C(CO)O1 (stereo unspecified)	36	2	81*	9	74	-2	77*	26
SMILES	Beta apoptosis	SKKanGAS inh	Mdm2 MdmX PPI	Calb FLC	CSC inhib	MPTP inh	Mdm2 MdmX conf	Full FLuc ctr
COc1ccc2nc(/C(C#N)=C\c3ccc(Oc4ccc([N+](=O)[O-])cn4)cc3)[nH]c2c1	?	21	43	3	8	11	.	.
Cc1cc(N2CCN(c3ccc([N+](=O)[O-])c4cccnc34)CC2)c2ccccc2n1	9	1	94*	-58	2	21	80*	55*
CCCCNC(=O)C(C1CCCCC1)N(CCN(C)C)C(=O)CCCN1C(=O)NC(c2ccc(-c3ccccc3)cc2)C(C(=O)OCc2ccccc2)=C1C (stereo unspecified)	.	.	97*	.	.	.	57*	1
Cc1c(C#N)c(NC(=O)CCl)n(Cc2cccs2)c1C	6	1	94*	-6	-1	1	76*	38*
Cc1cccc(CN2C(=O)/C(=C\c3ccc(C(=O)NCCCN4CCN(C)CC4)cc3)Oc3ccccc32)c1	22	11	100*	5	105*	3	56*	36*
O=C(Nc1ccc(Oc2ccc(NC(=O)Nc3ccccc3Cl)cc2)cc1)Nc1ccccc1Cl	54	3	54*	-13	40	2	41*	47*
O=C1c2cccc3c([N+](=O)[O-])ccc(c23)C(=O)N1c1ccc(Cl)cn1	29	9	100*	1	112*	1	100*	54*
Cc1ccc(S(=O)(=O)N2CCN(C(=O)CSC3CCCC3)CC2)c(C)c1	0	6	55*	5	-5	1	12	.
C=CCNC(=O)/C(C#N)=C\c1cc(Cl)c(O)c(OCC)c1	1	16	.	41	6	1	.	.
CC1=NNC(=O)/C1=C\c1cn(-c2ccccc2)nc1-c1cccs1	99*	6	83*	32	81*	-1	56*	26
COc1cccc(Nc2nc(N)nc(CCl)n2)c1	-11	-3	50	-3	-1	1	.	.
O=C(NCCN1C(=O)S/C(=C\c2ccc(Cl)c(Cl)c2)C1=O)c1cnccn1	-5	-3	-6	2	7	8	.	.
CCOCCCNc1nc2c(C)cccn2c(=O)c1/C=C1\SC(=S)N(C(C)CC)C1=O (stereo unspecified)	16	27	34	1	3	11	.	.
C#CCOCCOCCOCCNc1nc(N2CCN(C(=O)CCCCCCCCCCNC(=O)[C@H]([C@@H](C)CC)n3cc(CCCCCN)nn3)CC2)nc(N2CCN(C(=O)CCCCCCCCCCNC(=O)[C@@H]([C@H](C)CC)n3cc(CCCCCN)nn3)CC2)n1	115*	.	100*	.	167*	.	63*	1

Assay outcomes (PubChem)
